The record followed here is ChEMBL document CHEMBL2218924, “A broad activity screen in support of a chemogenomic map for kinase signalling research and drug discovery” (Biochem J, 2013).

For one experiment, the target named is T1, Dual specificity mitogen-activated protein kinase kinase 6 (Homo sapiens) (UniProt P52564).
T1 sequence (whole entry): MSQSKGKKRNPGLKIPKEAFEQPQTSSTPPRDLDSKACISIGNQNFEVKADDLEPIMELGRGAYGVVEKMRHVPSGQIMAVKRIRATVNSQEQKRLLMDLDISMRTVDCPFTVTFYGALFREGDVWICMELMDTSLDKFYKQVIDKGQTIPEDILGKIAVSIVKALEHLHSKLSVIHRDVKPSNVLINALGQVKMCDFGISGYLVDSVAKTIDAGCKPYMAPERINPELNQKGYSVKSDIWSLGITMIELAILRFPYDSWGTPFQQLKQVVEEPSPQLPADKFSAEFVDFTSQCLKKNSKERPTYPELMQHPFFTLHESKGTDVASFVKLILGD
Particulars: at 1 µM.
`Cn1c2ccccc2c2c3c(c4c5ccccc5n(CCC#N)c4c21)CNC3=O`: the residual activity is 0%.

Take `Nc1ncnc2c1cnn2-c1ccccc1`: the residual activity was determined as 79%.

As to `COc1ccc(COc2ccc(Cc3cnc(N)nc3N)cc2OC)cc1`, the residual activity came to 78%.

On to `O=C1Cc2c([nH]c3ccc([N+](=O)[O-])cc23)-c2ccccc2N1`, for which the residual activity is 79%.

Consider `O=c1cc(N2CCOCC2)oc2c1ccc1ccccc12`, for which the residual activity was determined as 92%.

Regarding `N#C/C(=C\c1ccc(O)c(O)c1)C(=O)NCc1ccccc1`, the residual activity worked out at 89%.

Take `c1ccc(-c2cnc(Nc3ccc(OCCN4CCCC4)cc3)s2)cc1`: the residual activity amounted to 77%.

Turning to `Nc1ncnc2c1c(-c1ccc(Oc3ccccc3)cc1)cn2C1CCCC1`, the residual activity was determined as 85%.

For the molecule `O=C(NC(NC(=S)Nc1ccc(F)c([N+](=O)[O-])c1)C(Cl)(Cl)Cl)C(c1ccccc1)c1ccccc1` (centres undefined), the residual activity came out at 135%.

`O=C1NC(=O)C(c2cn(CCCO)c3ncccc23)=C1c1cnccn1`: the residual activity was 85%.

With `O=C(Nc1nc2ccccc2n1CCN1CCOCC1)c1cccc([N+](=O)[O-])c1`, the residual activity was 73%.

Consider `NCCNc1ncc(C(N)=O)c(Nc2cccc(C(F)(F)F)c2)n1`, for which the residual activity came to 18%.

`O=C(O)/C=C/c1cc(Br)c(Br)c(Br)c1Br`: the residual activity turned out to be 99%.

For `CC(C)(C)n1nc(Cc2cccc3ccccc23)c2c(N)ncnc21`, the residual activity stood at 57%.

For the molecule `O=C(CCCc1ccc(-c2ccccc2F)cc1)Nc1ccc(O)cc1`, the residual activity worked out at 98%.

As to `CSc1nc(-c2ccc(F)cc2)c(-c2ccnc(NC(C)c3ccccc3)c2)[nH]1` (centres undefined), the residual activity worked out at 70%.

Turning to `CCN(CC)CCNC(=O)c1c(C)[nH]c(/C=C2\C(=O)Nc3ccc(Cl)cc32)c1C`, the residual activity came to 66%.

Regarding `CC(C)[C@H](CO)Nc1nc(Nc2cc(N)cc(Cl)c2)c2ncn(C(C)C)c2n1`, the residual activity is 93%.

As for `O=C1Nc2ccc(Cl)cc2/C1=C/c1cc(Cl)c(O)c(Cl)c1`, the residual activity was 82%.

For `COc1cc2nccc(Oc3ccc(NC(=S)NC(=O)c4ccccc4C)cc3)c2cc1OC`, the residual activity was 65%.

For `N#C/C(=C1/Nc2ccccc2S1)c1ccnc(NCCc2cccnc2)n1`, the residual activity was found to be 84%.

Turning to `CC(C)(C)c1nc2c3ccc(F)cc3c3c(=O)[nH]ccc3c2[nH]1`, the residual activity stood at 39%.

With `O=C1Cc2c([nH]c3ccc(Br)cc23)-c2ccccc2N1`, the residual activity turned out to be 100%.

On to `O=c1c(-c2ccc(F)cc2)c(-c2ccncc2)[nH]n1-c1ccc(Cl)cc1`, for which the residual activity stood at 74%.

Regarding `N#Cc1c(NC(=O)c2cccc3ccccc23)sc2c1CCCC2`, the residual activity was 93%.

In the case of `Fc1ccc(-c2nc3n(c2-c2ccncc2)CCS3)cc1`, the residual activity came out at 61%.

Turning to `O=c1cc(N2CCNCC2)oc2c(-c3ccccc3)cccc12`, the residual activity worked out at 92%.

As to `O=C1NC(=O)c2c1c1c3ccccc3[nH]c1n1cncc21`, the residual activity worked out at 69%.

With `Nc1n[nH]c2nc3ccccc3nc12`, the residual activity came out at 95%.

`NC(=O)c1ccc(-c2nc(-c3ccc4c(c3)OCCO4)c(-c3ccccn3)[nH]2)cc1`: the residual activity was found to be 97%.

On to `NC(=O)Nc1sc(-c2ccc(F)cc2)cc1C(N)=O`, for which the residual activity turned out to be 97%.

For `O=C(c1ccccc1)c1ccc(N2CCOCC2)cc1O`, the residual activity came out at 85%.

For the next experiment, the target named is T1, Dual specificity mitogen-activated protein kinase kinase 6 (Homo sapiens). The following applies: at 10 µM.
With `Cn1c2ccccc2c2c3c(c4c5ccccc5n(CCC#N)c4c21)CNC3=O`, the residual activity worked out at 1%.

As for `Nc1ncnc2c1cnn2-c1ccccc1`, the residual activity stood at 91%.

Regarding `COc1ccc(COc2ccc(Cc3cnc(N)nc3N)cc2OC)cc1`, the residual activity stood at 80%.

As for `O=C1Cc2c([nH]c3ccc([N+](=O)[O-])cc23)-c2ccccc2N1`, the residual activity was found to be 77%.

As for `O=c1cc(N2CCOCC2)oc2c1ccc1ccccc12`, the residual activity is 86%.

For the molecule `N#C/C(=C\c1ccc(O)c(O)c1)C(=O)NCc1ccccc1`, the residual activity is 101%.

As to `c1ccc(-c2cnc(Nc3ccc(OCCN4CCCC4)cc3)s2)cc1`, the residual activity came out at 72%.

For `Nc1ncnc2c1c(-c1ccc(Oc3ccccc3)cc1)cn2C1CCCC1`, the residual activity was found to be 89%.

As to `O=C(NC(NC(=S)Nc1ccc(F)c([N+](=O)[O-])c1)C(Cl)(Cl)Cl)C(c1ccccc1)c1ccccc1` (centres undefined), the residual activity is 80%.

Take `O=C1NC(=O)C(c2cn(CCCO)c3ncccc23)=C1c1cnccn1`: the residual activity is 77%.

For the molecule `O=C(Nc1nc2ccccc2n1CCN1CCOCC1)c1cccc([N+](=O)[O-])c1`, the residual activity amounted to 137%.

Turning to `NCCNc1ncc(C(N)=O)c(Nc2cccc(C(F)(F)F)c2)n1`, the residual activity was determined as 6%.

Regarding `O=C(O)/C=C/c1cc(Br)c(Br)c(Br)c1Br`, the residual activity came out at 84%.

Consider `CC(C)(C)n1nc(Cc2cccc3ccccc23)c2c(N)ncnc21`, for which the residual activity was 38%.

On to `O=C(CCCc1ccc(-c2ccccc2F)cc1)Nc1ccc(O)cc1`, for which the residual activity was determined as 75%.

As for `CSc1nc(-c2ccc(F)cc2)c(-c2ccnc(NC(C)c3ccccc3)c2)[nH]1` (centres undefined), the residual activity was -2%.

With `CCN(CC)CCNC(=O)c1c(C)[nH]c(/C=C2\C(=O)Nc3ccc(Cl)cc32)c1C`, the residual activity was found to be 46%.

`CC(C)[C@H](CO)Nc1nc(Nc2cc(N)cc(Cl)c2)c2ncn(C(C)C)c2n1`: the residual activity was 78%.

In the case of `O=C1Nc2ccc(Cl)cc2/C1=C/c1cc(Cl)c(O)c(Cl)c1`, the residual activity was found to be 38%.

As to `COc1cc2nccc(Oc3ccc(NC(=S)NC(=O)c4ccccc4C)cc3)c2cc1OC`, the residual activity turned out to be 71%.

As to `N#C/C(=C1/Nc2ccccc2S1)c1ccnc(NCCc2cccnc2)n1`, the residual activity was found to be 39%.

`CC(C)(C)c1nc2c3ccc(F)cc3c3c(=O)[nH]ccc3c2[nH]1`: the residual activity is 41%.

Take `O=C1Cc2c([nH]c3ccc(Br)cc23)-c2ccccc2N1`: the residual activity worked out at 77%.

For `O=c1c(-c2ccc(F)cc2)c(-c2ccncc2)[nH]n1-c1ccc(Cl)cc1`, the residual activity was found to be 0%.

Take `N#Cc1c(NC(=O)c2cccc3ccccc23)sc2c1CCCC2`: the residual activity stood at 85%.

For `Fc1ccc(-c2nc3n(c2-c2ccncc2)CCS3)cc1`, the residual activity stood at 9%.

Consider `O=c1cc(N2CCNCC2)oc2c(-c3ccccc3)cccc12`, for which the residual activity is 89%.

For the molecule `O=C1NC(=O)c2c1c1c3ccccc3[nH]c1n1cncc21`, the residual activity was 21%.

As to `Nc1n[nH]c2nc3ccccc3nc12`, the residual activity stood at 84%.

Take `NC(=O)c1ccc(-c2nc(-c3ccc4c(c3)OCCO4)c(-c3ccccn3)[nH]2)cc1`: the residual activity was 58%.

With `NC(=O)Nc1sc(-c2ccc(F)cc2)cc1C(N)=O`, the residual activity worked out at 41%.

As to `O=C(c1ccccc1)c1ccc(N2CCOCC2)cc1O`, the residual activity was determined as 79%.
